Molecules are shown by their SMILES. About 83,000 compounds went through this panel and 20% of them were active in at least one assay; those are over-represented in the sample as a whole.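 For each line, cells grew in 96-well plates with the test compound present at a single concentration for 48 hours.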 Unmarked numbers belong to inactive results. Calls of active or inactive are those of the source. How the source made its calls: active means growth percent below 10; inactive means the rest.

Among the test systems are RPMI-8226 leukemia; OVCAR-8 ovarian; OVCAR-5 ovarian; OVCAR-4 ovarian; IGROV1 ovarian; OVCAR-3 ovarian; HS 578T breast; NCI/ADR-RES ovarian; T-47D breast; BT-549 breast; MDA-MB-435 melanoma; SW-620 colon; MCF7 breast; HCT-116 colon; HCC-2998 colon; KM12 colon; SK-OV-3 ovarian.
Holding throughout (experiment): NCI-60 one-dose screen, 48 h (100 = growth as untreated, 0 = no growth, -100 = all killed)
What all share (settings): 10 µM

Regarding `O=C1C(c2ccccc2)C2C=CC(C2)N1O` (configuration not stated), the growth in the experiment with RPMI-8226 leukemia was 81%; in the experiment on OVCAR-8 ovarian it was 104%; in the experiment with OVCAR-5 ovarian, 119%; in the experiment on OVCAR-4 ovarian, 116%; in the experiment on IGROV1 ovarian it was 108%; with OVCAR-3 ovarian it was 112%. For the same compound, the growth with HS 578T breast was 105%; with NCI/ADR-RES ovarian, 112%; with T-47D breast it was 92.1%; with BT-549 breast, 136%; in the experiment on MDA-MB-435 melanoma, 107%; with SW-620 colon, 109%. In addition, the growth in the experiment on MCF7 breast is 104%; in the experiment with HCT-116 colon, 104%; in the experiment on HCC-2998 colon, 103%; in the experiment with KM12 colon, 108%.
With `Clc1cc2c(c(CSc3nc4ccccc4n4cccc34)c1)OCOC2`, the growth is 49% with RPMI-8226 leukemia; 59.3% in the experiment on OVCAR-8 ovarian; 87.2% in the experiment on OVCAR-5 ovarian; 3.98% (active) in the experiment on OVCAR-4 ovarian; 74.9% in the experiment on SK-OV-3 ovarian; 72.2% with OVCAR-3 ovarian. The growth in the experiment on HS 578T breast is 91.8%; in the experiment on NCI/ADR-RES ovarian it was 89.5%; in the experiment with T-47D breast it was 2.37% (active); with BT-549 breast it was 81.2%; with MDA-MB-435 melanoma, 92.2%; in the experiment on SW-620 colon, 94.4%. For the same compound, the growth in the experiment with MCF7 breast was 8.11% (active); in the experiment on HCT-116 colon, 80%; in the experiment on HCC-2998 colon, 85.4%; with KM12 colon, 88.4%.
Take `CCCCN(CCCC)CCCCCCCCC(O)c1cc2ccccc2c2ccccc12` (configuration not stated): the growth was -7.55% (active) in the experiment with RPMI-8226 leukemia; 49.4% with OVCAR-8 ovarian; 74.8% in the experiment on OVCAR-5 ovarian; 46.2% in the experiment on OVCAR-4 ovarian; 80.7% with SK-OV-3 ovarian; 44.8% with IGROV1 ovarian. In addition, the growth with HS 578T breast was 73.7%; in the experiment on NCI/ADR-RES ovarian it was 54.6%; in the experiment on T-47D breast, 31.7%; in the experiment on BT-549 breast, 67.5%; in the experiment on MDA-MB-435 melanoma, 67.3%; in the experiment with SW-620 colon, 66.6%. In addition, the growth in the experiment on MCF7 breast was 28.7%; in the experiment with HCT-116 colon, 22.7%; with HCC-2998 colon it was 61.5%; in the experiment with KM12 colon, 40.9%.
Regarding `COc1cc(C(=C2O[C@@H]([C@H]3COC(C)(C)O3)[C@H]3OC(C)(C)O[C@@H]23)c2cc(OC)c(OC)c(OC)c2)cc(OC)c1OC`, the growth is 88.1% in the experiment with RPMI-8226 leukemia; 108% in the experiment on OVCAR-8 ovarian; 90.8% in the experiment on OVCAR-5 ovarian; 108% in the experiment on OVCAR-4 ovarian; 116% in the experiment on SK-OV-3 ovarian; 137% with IGROV1 ovarian. Besides, the growth with OVCAR-3 ovarian is 112%; in the experiment with NCI/ADR-RES ovarian it was 91.7%; in the experiment on T-47D breast it was 95.7%; in the experiment with BT-549 breast, 111%; in the experiment with MDA-MB-435 melanoma, 113%; in the experiment with MCF7 breast, 103%. Besides, the growth in the experiment on HCT-116 colon is 96.4%; in the experiment with KM12 colon it was 107%.
Consider `CCOC(=O)CNC(=O)CCCCSc1ncnc2nc[nH]c12`, for which the growth with RPMI-8226 leukemia was 107%; in the experiment on OVCAR-8 ovarian it was 108%; with OVCAR-5 ovarian, 90.1%; in the experiment on OVCAR-4 ovarian it was 111%; in the experiment on SK-OV-3 ovarian it was 115%; in the experiment with OVCAR-3 ovarian, 112%. The growth in the experiment on HS 578T breast is 107%; in the experiment with NCI/ADR-RES ovarian it was 97.3%; with T-47D breast, 100%; with MDA-MB-435 melanoma it was 110%; in the experiment with SW-620 colon, 107%; in the experiment on MCF7 breast, 91.9%. Besides, the growth with HCT-116 colon was 101%; in the experiment on HCC-2998 colon, -18% (active); in the experiment on KM12 colon, 108%.
For the compound `CCN(CC)Cc1cc(Nc2ccnc3cc(Cl)ccc23)ccc1OC`, the growth is 72.2% with RPMI-8226 leukemia; 91.7% in the experiment with OVCAR-8 ovarian; 109% with OVCAR-5 ovarian; 68.2% in the experiment with OVCAR-4 ovarian; 102% in the experiment on SK-OV-3 ovarian; 94.5% in the experiment on IGROV1 ovarian. For the same compound, the growth in the experiment on OVCAR-3 ovarian was 93.6%; in the experiment with NCI/ADR-RES ovarian, 89.5%; in the experiment with T-47D breast, 102%; in the experiment with BT-549 breast, 110%; with MDA-MB-435 melanoma, 77.9%; with SW-620 colon it was 64.1%. The growth in the experiment on MCF7 breast was 86.7%; in the experiment on HCT-116 colon, 69.1%; in the experiment with HCC-2998 colon, 81%; in the experiment on KM12 colon it was 83.5%.
As to `COc1ccc2nc3cc(Cl)ccc3c(NCCNCC(C)O)c2c1` (configuration not stated), the growth is 19.8% in the experiment with RPMI-8226 leukemia; 17.1% with OVCAR-8 ovarian; 24.6% with OVCAR-5 ovarian; 37% in the experiment with OVCAR-4 ovarian; 37.5% with SK-OV-3 ovarian; 26.2% in the experiment on IGROV1 ovarian. For the same compound, the growth was 67.2% in the experiment on HS 578T breast; 51.9% with NCI/ADR-RES ovarian; 25.9% with T-47D breast; 88% with BT-549 breast; 37.9% in the experiment on MDA-MB-435 melanoma; 19.9% in the experiment with SW-620 colon. Also, the growth in the experiment on MCF7 breast was 10.5%; in the experiment on HCT-116 colon, 13.1%; with HCC-2998 colon it was 40.8%; in the experiment with KM12 colon, 25.5%.
For `O=C(Nc1ccc(Cl)c([N+](=O)[O-])c1)Nc1nc2ccccc2s1`, the growth is 7.17% (active) with RPMI-8226 leukemia; 85.3% with OVCAR-8 ovarian; 103% in the experiment on OVCAR-5 ovarian; 67.1% in the experiment with OVCAR-4 ovarian; 84.9% in the experiment with SK-OV-3 ovarian; 79.5% in the experiment with OVCAR-3 ovarian. The growth is 103% with HS 578T breast; 80.9% with NCI/ADR-RES ovarian; 36.8% in the experiment on T-47D breast; 88.3% in the experiment with BT-549 breast; 89.4% with MDA-MB-435 melanoma; 79% with MCF7 breast. The growth with HCT-116 colon is 66.3%; with HCC-2998 colon, 86.3%; in the experiment with KM12 colon it was 106%.
With `O=C(NN1C(=O)CSC1c1ccc(Cl)cc1)c1cccnc1` (configuration not stated), the growth was 74.8% in the experiment on RPMI-8226 leukemia; 99.7% in the experiment on OVCAR-8 ovarian; 86.7% in the experiment with OVCAR-5 ovarian; 118% with OVCAR-4 ovarian; 106% in the experiment on SK-OV-3 ovarian; 112% in the experiment on IGROV1 ovarian. Besides, the growth is 121% in the experiment with OVCAR-3 ovarian; 91.4% with NCI/ADR-RES ovarian; 102% in the experiment with T-47D breast; 102% in the experiment with BT-549 breast; 87.3% in the experiment with MDA-MB-435 melanoma; 111% with MCF7 breast. In addition, the results for the growth in the experiment on HCT-116 colon and in the experiment with KM12 colon were 86.9% and 94.2%, respectively.
Take `CCN(CCCCCCCCCCN1CC(=O)N(CCCCCCCCCCN(CC)Cc2ccccc2OC)CC1=O)Cc1ccccc1OC`: the growth in the experiment on RPMI-8226 leukemia is -70.2% (active); in the experiment with OVCAR-8 ovarian, -77.1% (active); in the experiment with OVCAR-5 ovarian, 8.29% (active); with OVCAR-4 ovarian, 10.2%; in the experiment on SK-OV-3 ovarian, -38.5% (active); with IGROV1 ovarian, -66.3% (active). Also, the growth in the experiment with OVCAR-3 ovarian was -62.6% (active); with NCI/ADR-RES ovarian, -32.9% (active); with T-47D breast it was -66.5% (active); in the experiment with BT-549 breast, -50.7% (active); with MDA-MB-435 melanoma it was -72% (active); with MCF7 breast, -89.2% (active). For the same compound, the growth was -95.2% (active) with HCT-116 colon and -76.2% (active) in the experiment on KM12 colon.
